Assay results: PubChem BioAssay AID2283197 (EPA ToxCast)
Activity calls are given as the source filed them. Rule for the calls: active = hit-call score of the fitted dose curve at least 0.9, where 1 is the maximum; inactive = score below 0.9.

Molecular target: human Protein Kinase D2 (PKD2), PRKD2 (gene 25865) (UniProt Q9BZL6)
Experiment: NVS_ENZ_hPKD2: NovaScreen (NVS) Enzymatic Assay for human Protein Kinase D2 (PKD2)
Description: NVS_ENZ_hPKD2 is a biochemical, single-readout assay that uses extracted gene-proteins in a cell-free assay. Measurements were taken 1 hour after chemical dosing in a 384-well plate.NVS_ENZ_hPKD2 is one of one assay component(s) measured or calculated from the NVS_ENZ_hPKD2 assay. It is designed to make measurements of enzyme activity, a form of enzyme reporter, as detected with fluorescence intensity signals by Fluorescence and electrophoretic mobility shift technology.Data from the assay component NVS_ENZ_hPKD2 was analyzed into 1 assay endpoint. This assay endpoint, NVS_ENZ_hPKD2, was analyzed in the positive analysis fitting direction relative to DMSO as the negative control and baseline of activity. Using a type of enzyme reporter, loss-of-signal activity can be used to understand changes in the enzymatic activity as they relate to the gene PRKD2. Furthermore, this assay endpoint can be referred to as a primary readout, because this assay has produced multiple assay endpoints where this one serves a enzymatic activity function. To generalize the intended target to other relatable targets, this assay endpoint is annotated to the kinase intended target family, where the subfamily is serine/threonine kinase. […]

human Protein Kinase D2 (PKD2), PRKD2 (gene 25865), sequence (Q9BZL6 whole entry, looked up): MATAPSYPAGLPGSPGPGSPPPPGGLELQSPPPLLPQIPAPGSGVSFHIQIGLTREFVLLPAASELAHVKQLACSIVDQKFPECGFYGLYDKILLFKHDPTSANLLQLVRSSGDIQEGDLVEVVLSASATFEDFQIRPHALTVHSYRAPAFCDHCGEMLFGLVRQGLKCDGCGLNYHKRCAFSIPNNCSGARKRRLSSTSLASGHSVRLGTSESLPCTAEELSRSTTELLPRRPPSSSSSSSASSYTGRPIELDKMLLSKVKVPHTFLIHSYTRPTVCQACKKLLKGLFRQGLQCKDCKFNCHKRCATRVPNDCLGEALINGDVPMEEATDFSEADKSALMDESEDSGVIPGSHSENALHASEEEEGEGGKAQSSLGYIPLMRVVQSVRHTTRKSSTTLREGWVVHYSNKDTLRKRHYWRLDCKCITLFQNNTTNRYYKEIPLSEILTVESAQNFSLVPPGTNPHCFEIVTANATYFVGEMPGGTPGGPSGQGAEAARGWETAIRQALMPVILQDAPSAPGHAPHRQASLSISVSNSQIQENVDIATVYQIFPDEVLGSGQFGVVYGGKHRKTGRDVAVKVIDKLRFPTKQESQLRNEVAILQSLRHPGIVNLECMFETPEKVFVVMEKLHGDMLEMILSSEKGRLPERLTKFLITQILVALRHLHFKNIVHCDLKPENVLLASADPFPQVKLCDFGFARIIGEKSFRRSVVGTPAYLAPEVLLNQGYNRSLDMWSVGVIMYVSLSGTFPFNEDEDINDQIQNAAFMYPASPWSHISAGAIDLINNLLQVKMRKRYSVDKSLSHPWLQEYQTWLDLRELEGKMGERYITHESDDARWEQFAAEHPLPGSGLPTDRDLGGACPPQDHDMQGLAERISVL

Structure (SMILES) | outcome
N#CSCSc1nc2ccccc2s1 | inactive
Oc1ccc(C(c2ccc(O)cc2)C(Cl)(Cl)Cl)cc1 | inactive
